# Shown are actives, neighbours in structure and some others; about 3.6% of the full set was active somewhere.
# esBAF inh = blocks esBAF chromatin remodeling in mouse ES cells | Bmi1-luciferase knock-in reporter, 24 h; 100% = twice the neutral-well signal | reporter increase, % at 12.5 µM | 350,000 compounds, 2% hits | AID 602393; in the data active = activation above about 40%;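 also: a rise in the Bmi1 reporter signal indicates esBAF inhibition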
# APOBEC3A inh = inhibitors of human APOBEC3A DNA deaminase; P31941; recombinant A3A, FAM/TAMRA ssDNA deamination fluorescence; inhibition, % at 20 µM; 330,000 compounds, 0.41% hits; AID 493011;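 active = at least 40% inhibition at 20 µM here, with at most 30% in a related deaminase screen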
# A3G deaminase = APOBEC3G (human) deaminase inhibition; recombinant A3G, ssDNA deamination FAM/TAMRA fluorescence; inhibition, % at 20 µM; 330,000 compounds, 0.28% hits;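 active = inhibition of at least 40% at 20 µM, with no more than 30% in the related APOBEC3A deaminase screen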
# Target sequence (Q9HC16 whole entry, looked up): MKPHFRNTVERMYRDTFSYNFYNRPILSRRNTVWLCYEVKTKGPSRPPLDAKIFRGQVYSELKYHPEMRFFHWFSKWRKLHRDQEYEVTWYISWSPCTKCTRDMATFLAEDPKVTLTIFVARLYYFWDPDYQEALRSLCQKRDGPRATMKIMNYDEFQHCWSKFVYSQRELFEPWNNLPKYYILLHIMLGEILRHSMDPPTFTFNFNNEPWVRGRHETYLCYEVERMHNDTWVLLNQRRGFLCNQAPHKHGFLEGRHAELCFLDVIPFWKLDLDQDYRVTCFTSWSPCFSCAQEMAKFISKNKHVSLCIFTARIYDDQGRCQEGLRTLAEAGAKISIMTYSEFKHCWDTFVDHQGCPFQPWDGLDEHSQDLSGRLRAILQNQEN
# Wnt bcat act = activates Wnt/beta-catenin signaling in a reporter cell assay; activator, plate reader; activation, % at 9.35 µM; 300,000 compounds, 1.2% hits; AID 743398; in the data active = activation above about 30%, passing the limit was not always enough
# PHOSPHO1 inh = inhibitors of human PHOSPHO1 phosphatase; Q8TCT1; recombinant PHOSPHO1, absorbance phosphatase assay; inhibition, % at 13.3 µM; 290,000 compounds, 1.1% hits; in the data active = inhibition above about 60%
# Target sequence (Q8TCT1 whole entry, looked up): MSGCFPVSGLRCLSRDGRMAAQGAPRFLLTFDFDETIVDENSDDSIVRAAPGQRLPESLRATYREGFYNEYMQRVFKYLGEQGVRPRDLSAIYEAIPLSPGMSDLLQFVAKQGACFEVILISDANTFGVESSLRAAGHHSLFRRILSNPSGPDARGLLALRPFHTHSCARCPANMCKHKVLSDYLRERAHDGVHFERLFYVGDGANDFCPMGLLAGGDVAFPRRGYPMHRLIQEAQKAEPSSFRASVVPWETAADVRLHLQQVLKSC
# MITF TRPM1 HTS = activators of MITF-driven TRPM1 promoter activity in SK-MEL-5 cells | activation, % at 12.5 µM | 300,000 compounds, 0.75% hits | SK-MEL-5 TRPM1-promoter luciferase, 24 h; % of positive control, neutral wells = 0;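 active = mean activation of at least 80% with every replicate also reaching 80%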
# A3A conf = confirmation of human APOBEC3A DNA deaminase inhibitors; shares compounds with APOBEC3A inh; recombinant A3A, ssDNA deaminase UDG fluorescence assay; inhibition, % at 20 µM; 1,400 compounds, 63% hits;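 active = inhibition reaching a set limit, 80% of the first screen's cutoff, at 20 µM in any replicate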
# UDG A3A counter = counter-screen for APOBEC3A inhibitors: UDG. shares compounds with APOBEC3A inh. UDG counterscreen, FAM/TAMRA uracil oligo fluorescence. inhibition, % at 20 µM. 1,000 tested, under 10 active. AID 504714; call rule not given here
# A number is an active result; – = inactive; · = not tested or not shown.
SMILES,esBAF inh,APOBEC3A inh,A3G deaminase,Wnt bcat act,PHOSPHO1 inh,MITF TRPM1 HTS,A3A conf,UDG A3A counter
CC(C)(C)OC(=O)NCCc1n[nH]c(=S)o1,·,–,–,–,–,·,·,·
COc1ccc(NC(=O)Nc2ccc3c(c2)C(=O)N([C@H](C)CO)C[C@H](C)[C@H](CN(C)C(=O)Cc2ccccc2)OCCCC[C@H](C)O3)cc1,–,·,·,·,·,·,·,·
CC(Oc1ccc(Br)cc1)C(=O)Nc1cc(Cl)ccc1N1CCN(C)CC1 (stereo not drawn),·,58,–,–,·,–,54,–
CCCC[n+]1ccn(-c2nc3c([N+](=O)[O-])cccc3n2C)c1,–,68,–,–,–,·,78,·
CCN(CC(=O)Nc1ccc(NC(C)=O)cc1)C(=O)/C=C/c1cn(-c2ccccc2)nc1-c1cccs1,–,45,–,–,·,–,–,·
Cc1ccccc1NC(=O)CSc1ccsc1[N+](=O)[O-],·,48,–,–,–,–,42,·
CC(C)C1Nc2ccc(C(=O)O)cc2C2C=CCC21 (stereo not drawn),·,40,–,–,–,–,42,–
C=CCOc1ccc(C(=O)Nc2ccccc2C(=O)NCc2cccnc2)cc1,·,43,–,–,–,–,34,–
COCC(=O)N1C[C@H]2[C@@H](c3ccccc31)[C@H](CO)N2Cc1ccccc1,–,·,·,·,·,·,·,·
O=C(Nc1ccc2c(c1)[C@H]1C[C@@H](CC(=O)N3CCOCC3)O[C@@H](CO)[C@H]1O2)NC1CCCC1,–,·,·,·,·,·,·,·
C[C@@H]1CN([C@@H](C)CO)C(=O)c2cc(C#CCN(C)C)cnc2O[C@@H]1CN(C)C(=O)Nc1cc(F)ccc1F,–,·,·,·,·,·,·,·
Cc1n(-c2ccccc2)c2ccc(Cl)cc2[n+]1CCO,·,50,–,–,–,–,75,–
Cc1cc(C(=O)NCc2ccc(C(=O)O)o2)c(C)o1,–,47,–,–,–,–,48,–
COC(=O)N/N=C(C)\C=C\c1ccco1,–,49,–,–,–,–,–,·
COc1ccc(Nc2nc(N3CCCC3)nc3ccccc23)c(OC)c1,–,–,–,–,–,–,·,·
CCC(=O)N1C[C@@H]2[C@H](c3ccccc31)[C@@H](CO)N2Cc1ccccc1Cl,–,·,·,·,·,·,·,·
Cc1ccc(N=Nc2[nH]c3ccccc3c2O)cc1,·,63,–,·,–,–,59,–
O=C(Nc1ccc(Br)cn1)c1cccc(C(=O)Nc2ccc(Br)cn2)c1,–,–,–,–,–,–,·,·
Cc1ccc(C(=O)O)cc1-c1ccc(C=C2C(=O)c3ccccc3C2=O)o1,·,44,–,–,–,–,35,–
C[C@@H]1CN([C@@H](C)CO)C(=O)c2cc(C3=CCCC3)cnc2O[C@@H]1CN(C)C(=O)c1ccccc1,–,·,·,·,·,·,·,·
CCCC#Cc1ccc2c(c1)O[C@@H](CN(C)C(=O)C1CC1)[C@@H](C)CN([C@@H](C)CO)S2(=O)=O,–,·,·,·,·,·,·,·
CCOc1ccccc1N1CCN(C(=O)CNC(=O)c2sc3ccccc3c2Cl)CC1,–,–,–,–,–,–,·,·
COC(=O)C(C)N1C(=O)S/C(=C\c2ccc(-c3ccc(C(=O)O)cc3C)o2)C1=O (stereo not drawn),71,51,–,–,–,–,62,–
CCOc1ccc(C(=O)/C=C/c2cn(CN3CCN(C)CC3)c3ccccc23)cc1,–,–,–,–,–,–,·,·
O=C(Nc1ccccc1N1CCOCC1)c1ccc(N2CCOCC2)c([N+](=O)[O-])c1,·,–,–,–,–,–,·,·
SMILES,esBAF inh,APOBEC3A inh,A3G deaminase,Wnt bcat act,PHOSPHO1 inh,MITF TRPM1 HTS,A3A conf,UDG A3A counter
CCN1CCN(c2ccc(S(=O)(=O)N3CCCCC3)cc2NC(=O)c2ccc([N+](=O)[O-])o2)CC1,–,53,–,–,·,–,33,·
C[N+]1(CC2COC3(CCCCC3)O2)CCCCC1 (stereo not drawn),·,68,–,–,–,–,74,–
C[C@@H]1CCCCO[C@H](CN(C)C(=O)CCCN(C)C)[C@@H](C)CN([C@@H](C)CO)C(=O)c2cc(NC(=O)Nc3ccc(C(F)(F)F)cc3)ccc2O1,–,·,·,·,·,·,·,·
C[C@H]1CN([C@@H](C)CO)C(=O)c2cc(NC(=O)Nc3ccc(C(F)(F)F)cc3)ccc2O[C@H]1CN(C)C,–,·,·,·,·,·,·,·
Cc1noc(C)c1S(=O)(=O)N(C)C[C@@H]1Oc2c(NC(=O)C3CCCCC3)cccc2C(=O)N([C@H](C)CO)C[C@@H]1C,–,·,·,·,·,·,·,·
OCCNC1=NCCN1,–,56,–,–,–,·,76,–
O=C(C[C@H]1C[C@@H]2c3cc(NC(=O)NC4CCCCC4)ccc3O[C@@H]2[C@@H](CO)O1)NCC1CC1,–,·,·,·,·,·,·,·
CNC[C@H]1Oc2c(NC(=O)NC3CCCCC3)cccc2C(=O)N([C@H](C)CO)C[C@@H]1C,–,·,·,·,·,·,·,·
CCOC(=O)Cn1c2[n+](c3ccccc31)CC(O)CS2 (stereo not drawn),–,69,–,–,–,–,86,–
CC(C)COC(=O)N1CC(O)CC1C(=O)Nc1ccc2c(c1)OCO2 (stereo not drawn),–,53,–,–,·,·,81,–
CCOC(=O)C1CCCCN1C(=O)c1oc2c(Cl)cc(C)cc2c1C (stereo not drawn),–,–,–,–,–,–,·,·
CCN1CCN(S(=O)(=O)c2ccc(Cl)c(C(=O)N(CC)CC(=O)Nc3ccc(OC)cc3)c2)CC1,–,54,–,–,–,–,71,–
COc1ccc(NC(=O)Nc2ccc3c(c2)C(=O)N([C@H](C)CO)C[C@@H](C)[C@H](CN(C)C(=O)Nc2ccc4c(c2)OCO4)OCCCC[C@@H](C)O3)cc1,–,·,·,·,·,·,·,·
C[C@@H](NC(=O)C[C@H]1C[C@H]2c3cc(NC(=O)CC4CC4)ccc3O[C@H]2[C@H](CO)O1)c1ccccc1,–,·,·,·,·,·,·,·
C[n+]1cnn2c1SCC1(COC1)C2,–,45,–,·,92,–,85,–
COc1ccc(-n2ncc3c(=O)n(CC(C)=O)cnc32)cc1,–,43,–,–,·,·,–,–
CCOC(=O)C1=C(C)Nc2sc(C(=O)c3ccc(F)cc3)c(N)c2C1c1ccc(C(=O)OC)cc1 (stereo not drawn),–,76,–,–,–,–,–,–
C[C@@H](NC(=O)C[C@H]1C[C@@H]2c3cc(NC(=O)c4cccnc4)ccc3O[C@@H]2[C@H](CO)O1)c1ccccc1,–,·,·,·,·,·,·,·
C/C(=N\OCC(=O)N/N=C/c1ccc(C)cc1O)c1cccs1,–,51,–,–,–,–,–,–
O=c1oc2ccc3ccccc3c2cc1-c1nc2ccccc2o1,–,–,–,·,·,–,·,·
c1ccc2c(c1)nc(N1CCCCCC1)c1ccccc12,·,67,–,–,–,–,67,–
COc1ccccc1OCC(=O)Nc1nnc(C2CCCC2)s1,–,–,–,–,–,–,·,·
O=C(Cn1nnc2ccccc21)OCC(=O)c1ccc(Cl)c(Cl)c1,–,41,–,·,–,–,–,·

# High-throughput results from PubChem BioAssay.
